Assay results as given in PubChem BioAssay (Tox21).
Inconclusive results are not listed. Active and inactive are the calls of the source. Unless noted, calls come from the whole dose curve; as a rule, active = well fitted curve in the direction sought with a large enough effect in the repeat runs; inconclusive = weak or mixed curves; inactive = no such curve, though single readings can be large; an effect the other way counts as inactive or inconclusive.

How the values were obtained:
[1] = molecular target: Luciferin 4-monooxygenase (Photinus pyralis) (UniProt P08659); test: qHTS assay to identify small molecule inhibitors of firefly luciferase (AID 1224835); note: nearly all actives have a fitted effect of over 25% in size; note: potency is the fitted concentration of half-maximal effect; for activity change, negative = inhibition: series mostly up to about 120 µM
Method in brief: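 Inhibition of purified Photinus luciferase is measured by luminescence. Substrate levels (D-luciferin, ATP) sit at their KM values. Each compound is tested in a concentration series.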

[2] = qHTS assay to identify small molecule antagonists of the constitutive androstane receptor (CAR) signaling pathway - cell viability counter screen (AID 1224837); note: series mostly up to about 92 µM; nearly all actives have a fitted effect of over 45% in size
Method in brief: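 Read-out: CellTiter-Fluor fluorescence after 23 hr at 37 C/5% CO2. Cells: HepG2 double-stable for hCAR and CYP2B6-2.2kb. Compounds tested at 15 concentrations in the presence of CITCO, final concentration 50 nM.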

[3] = molecular target: Nuclear receptor subfamily 1 group I member 3 (Homo sapiens) (UniProt Q14994); test: qHTS assay to identify small molecule antagonists of the constitutive androstane receptor (CAR) signaling pathway (AID 1224838);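 note: HepG2 cells stably expressing hCAR with CYP2B6 luciferase reporter stimulated by CITCO; nearly all actives have a fitted effect of over 40% in size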
Method in brief: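 Read-out: ONE-Glo luciferase luminescence after 30 min at room temperature. HepG2-CYP2B6-hCAR double-stable cells, compounds in 15-point titration plus 50 nM CITCO final, 24 h at 37 C/5% CO2.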

[4] = molecular target: Nuclear receptor subfamily 1 group I member 3 (Homo sapiens) (UniProt Q14994); test: qHTS assay to identify small molecule agonists of the constitutive androstane receptor (CAR) signaling pathway (AID 1224839); note: nearly all actives have a fitted effect of over 15% in size; note: potency is the fitted concentration of half-maximal effect;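 for activation: HepG2 cells stably carrying human CAR and a CYP2B6 luciferase reporter; series mostly up to about 92 µM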
Method in brief: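 Readout: firefly luciferase luminescence via ONE-Glo. System: HepG2 double-stable for hCAR and CYP2B6-2.2kb. Conditions: 15-point compound titration, PK11195 at 0.75 uM final, 24 h incubation.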

[5] = qHTS assay to identify small molecule antagonists of the estrogen related receptor signaling pathway with the pleiotropic PPARgamma coactivator (PGC) from Tox21 10K library - cell viability counter screen (AID 1224840; active = well fitted cell-killing curve with a large enough effect in the repeat runs, not every such curve was filed as active; note: nearly all actives have a fitted effect of over 40% in size)
Method in brief: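 Fluorescence read-out of CellTiter-Fluor viability reagent, added after cells had been exposed to compound in DMSO for 17.5 h at 37 C; 30 min development at 37 C/5% CO2. Cells: PGC/ERR line, 2,000/well.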

[6] = molecular target: Thyrotropin receptor (Homo sapiens) (UniProt P16473); test: qHTS assay to identify small molecule agonists of the thyroid stimulating hormone receptor (TSHR) signaling pathway (AID 1224843; calls by dose curve; note: nearly all actives have a fitted effect of over 45% in size)
Method in brief: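 Agonist activity read as cAMP rise via d2/cryptate HTRF competition, 1 h room-temperature detection, in HEK293 cells expressing TSHR. Fifteen-point titrations, each run in triplicate, with a 30 min room-temperature incubation beforehand.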

[7] = qHTS assay to identify small molecule agonists of the hypoxia (HIF-1) signaling pathway - cell viability counter screen (AID 1224844; calls by dose curve; note: nearly all actives have a fitted effect of over 50% in size; note: potency is the fitted concentration of half-maximal effect)
Method in brief: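 CellTiter-Glo luminescence read-out, 30 min RT, taken in the same wells as the beta-lactamase HRE reporter assay; HRE-bla ME-180 cells, 0.5% dialyzed FBS, 17 hr compound treatment at 37C, 5% CO2.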

[8] = qHTS assay to identify small molecule antagonists of the estrogen related receptor signaling pathway with the pleiotropic PPARgamma coactivator (PGC) from Tox21 10K library (AID 1224841; call rule not given here; note: series mostly up to about 92 µM; actives are mostly falling curves and most rising ones were filed inactive; nearly all actives have a fitted effect of over 50% in size)
Method in brief: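 Luminescence read-out (One-Glo luciferase reagent, 30 min at room temperature) from PGC/ERR cells exposed to DMSO-dissolved test compounds for 18 h at 37 C; cells, 2,000 per well, had been preincubated 6 h before compound transfer.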

[9] = qHTS assay to identify small molecule agonists of the estrogen related receptor signaling pathway with the pleiotropic PPARgamma coactivator (PGC) from Tox21 10K library (AID 1224842); note: nearly all actives have a fitted effect of over 15% in size; note: potency is the fitted concentration of half-maximal effect
Method in brief: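 Luminescence from One-Glo (30 min, room temperature) measured after PGC/ERR cells had 18 h at 37 C with pinned compound (23 nL in DMSO). Cells had been seeded at 2,000 per well and pre-incubated 6 h.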

[10] = qHTS assay to identify small molecule agonists of the constitutive androstane receptor (CAR) signaling pathway - cell viability counter screen (AID 1224836); note: series mostly up to about 92 µM; nearly all actives have a fitted effect of over 45% in size
Method in brief: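 Double-stable HepG2 hepatoma cells (hCAR plus CYP2B6-2.2kb) are treated for 23 h at 37 C with test compounds in 15-point concentration series. PK11195 at 0.75 uM final is co-added. Cell viability is quantified by CellTiter-Fluor.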
% is set by controls: 0 for no effect and ±100 for the full control effect.

Chain of Thyrotropin receptor (Homo sapiens) (P16473 whole entry, looked up): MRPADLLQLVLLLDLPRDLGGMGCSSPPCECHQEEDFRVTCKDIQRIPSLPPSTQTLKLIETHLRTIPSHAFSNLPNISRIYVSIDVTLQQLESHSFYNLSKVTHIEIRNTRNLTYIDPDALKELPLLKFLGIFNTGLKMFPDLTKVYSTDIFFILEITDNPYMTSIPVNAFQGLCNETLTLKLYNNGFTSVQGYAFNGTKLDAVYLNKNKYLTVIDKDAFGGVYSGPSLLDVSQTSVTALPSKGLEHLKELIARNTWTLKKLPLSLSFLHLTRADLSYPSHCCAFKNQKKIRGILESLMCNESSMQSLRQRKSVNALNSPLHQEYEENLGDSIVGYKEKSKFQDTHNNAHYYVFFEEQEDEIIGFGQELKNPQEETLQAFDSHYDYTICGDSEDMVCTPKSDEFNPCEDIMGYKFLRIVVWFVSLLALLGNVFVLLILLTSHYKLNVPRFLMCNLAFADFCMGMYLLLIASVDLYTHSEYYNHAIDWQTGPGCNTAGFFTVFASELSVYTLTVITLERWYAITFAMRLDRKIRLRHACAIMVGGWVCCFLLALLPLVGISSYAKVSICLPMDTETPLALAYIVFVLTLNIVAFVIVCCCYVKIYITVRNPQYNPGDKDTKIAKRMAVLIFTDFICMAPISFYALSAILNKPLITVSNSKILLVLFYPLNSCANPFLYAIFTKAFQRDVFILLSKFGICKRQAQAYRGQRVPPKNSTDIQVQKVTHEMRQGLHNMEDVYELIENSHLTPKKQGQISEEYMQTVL
Chain of Luciferin 4-monooxygenase (Photinus pyralis) (P08659 whole entry, looked up): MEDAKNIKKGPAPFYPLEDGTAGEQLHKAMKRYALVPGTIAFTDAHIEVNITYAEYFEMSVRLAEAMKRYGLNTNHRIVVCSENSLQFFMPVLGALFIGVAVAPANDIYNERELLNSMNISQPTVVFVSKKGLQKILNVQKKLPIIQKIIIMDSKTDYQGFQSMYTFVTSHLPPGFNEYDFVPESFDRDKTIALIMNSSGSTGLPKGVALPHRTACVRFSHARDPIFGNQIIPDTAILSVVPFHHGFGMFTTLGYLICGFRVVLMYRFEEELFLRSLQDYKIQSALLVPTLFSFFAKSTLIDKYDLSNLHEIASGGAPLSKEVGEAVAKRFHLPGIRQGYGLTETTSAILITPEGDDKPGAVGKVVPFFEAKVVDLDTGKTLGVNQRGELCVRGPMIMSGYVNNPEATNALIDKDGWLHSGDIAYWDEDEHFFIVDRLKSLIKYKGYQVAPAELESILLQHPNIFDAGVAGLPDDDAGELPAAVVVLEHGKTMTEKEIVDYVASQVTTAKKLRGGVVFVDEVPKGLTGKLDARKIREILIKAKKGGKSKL
Chain of Nuclear receptor subfamily 1 group I member 3 (Homo sapiens) (Q14994 whole entry, looked up): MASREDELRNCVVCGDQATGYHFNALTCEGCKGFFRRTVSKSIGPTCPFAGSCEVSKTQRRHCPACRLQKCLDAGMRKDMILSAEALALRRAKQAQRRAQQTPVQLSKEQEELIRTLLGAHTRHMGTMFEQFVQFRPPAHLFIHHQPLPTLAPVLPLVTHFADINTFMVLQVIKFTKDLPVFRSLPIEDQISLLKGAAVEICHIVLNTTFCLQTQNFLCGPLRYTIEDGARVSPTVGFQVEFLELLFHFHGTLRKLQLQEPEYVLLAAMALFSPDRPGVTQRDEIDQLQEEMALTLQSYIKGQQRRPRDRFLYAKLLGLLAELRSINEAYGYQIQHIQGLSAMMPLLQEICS

CCN(CC)CCNC(=O)c1cc(Cl)c(N)cc1OC
inactive: Potency [1] | Potency [2] | Potency [3] | Potency [4] | Potency [5] | Potency [6] | Potency [7]

CCC(CO)(CO)[N+](=O)[O-]
inactive: Potency [1] | Potency [2] | Potency [3] | Potency [4] | Potency [5] | Potency [8] | Potency [9] | Potency [6] | Potency [7]

O=C(c1ccccc1)C1CCC1
inactive: Potency [1] | Potency [2] | Potency [3] | Potency [4] | Potency [5] | Potency [6] | Potency [7]

COc1ccc(CCN(C)CCCN2CCc3cc(OC)c(OC)cc3CC2=O)cc1OC
inactive: Potency [1] | Potency [10] | Potency [3] | Potency [4] | Potency [5] | Potency [7]

CC1C(C)(C)C2=C(C(=O)CCC2)C1(C)C (stereo not given)
inactive: Potency [1] | Potency [2] | Potency [3] | Potency [4] | Potency [5] | Potency [8] | Potency [9] | Potency [6] | Potency [7]

O=C(O)CN1C(=O)c2cccc3cccc(c23)C1=O
inactive: Potency [1] | Potency [2] | Potency [3] | Potency [4] | Potency [5] | Potency [8] | Potency [9] | Potency [6]

CC(=O)OCC(C)C
inactive: Potency [1] | Potency [10] | Potency [3] | Potency [4] | Potency [5] | Potency [7]

COC(CC(C)CCCC(C)(C)O)OC (stereo not given)
inactive: Potency [1] | Potency [10] | Potency [3] | Potency [4] | Potency [5] | Potency [6] | Potency [7]

CC(C)(C(=O)c1cccnc1)c1cccnc1
inactive: Potency [1] | Potency [2] | Potency [3] | Potency [4] | Potency [5] | Potency [6] | Potency [7]

C[C@@H]1[C@H](O)[C@@H](C)/C=C/C=C\C=C\C=C\C=C\C=C\C=C\[C@H](O[C@@H]2O[C@H](C)[C@@H](O)[C@H](N)[C@@H]2O)C[C@@H]2O[C@](O)(C[C@@H](O)C[C@@H](O)[C@H](O)CC[C@@H](O)C[C@@H](O)CC(=O)O[C@H]1C)C[C@H](O)[C@H]2C(=O)O (stereo in doubt)
inactive: Potency [1] | Potency [10] | Potency [3] | Potency [5] | Potency [6]

CC1CCCO1 (stereo not given)
inactive: Potency [1] | Potency [2] | Potency [3] | Potency [4] | Potency [5] | Potency [7]

CC[C@H]1OC(=O)[C@H](C)[C@@H](O[C@H]2C[C@@](C)(OC)[C@@H](O)[C@H](C)O2)[C@H](C)[C@@H](O[C@@H]2O[C@H](C)C[C@H](N(C)C)[C@H]2O)[C@](C)(O)C[C@@H](C)CN(C)[C@H](C)[C@@H](O)[C@]1(C)O
inactive: Potency [1] | Potency [10] | Potency [3] | Potency [4] | Potency [5] | Potency [7]

CC[C@@H](CO)NCCN[C@@H](CC)CO
inactive: Potency [1] | Potency [2] | Potency [3] | Potency [4] | Potency [5] | Potency [8] | Potency [9] | Potency [6] | Potency [7]

CCN(CC)CC(=O)Nc1c(C)cccc1C(=O)OC
active: Potency [4] 23.7 µM
inactive: Potency [1] | Potency [10] | Potency [3] | Potency [5] | Potency [6] | Potency [7]

C=CC(=O)NC(C)C
inactive: Potency [1] | Potency [10] | Potency [5] | Potency [8] | Potency [9] | Potency [6] | Potency [7]

O=[N+]([O-])C1(Br)COCOC1
inactive: Potency [2] | Potency [4] | Potency [8] | Potency [9]
active: Potency [1] 25.2 µM | Potency [7] 38.9 µM

COc1cc(OC)c2ccc(=O)oc2c1
inactive: Potency [1] | Potency [2] | Potency [3] | Potency [5] | Potency [6] | Potency [7]

CNC1CCCN(c2c(F)cc3c(=O)c(C(=O)O)cn(C4CC4)c3c2OC)C1 (stereo not given)
inactive: Potency [1] | Potency [2] | Potency [3] | Potency [4] | Potency [5] | Potency [6] | Potency [7]

Nc1c(Cl)cc(Cl)cc1[N+](=O)[O-]
inactive: Potency [1] | Potency [2] | Potency [3] | Potency [4] | Potency [5] | Potency [8] | Potency [6] | Potency [7]
active: Potency [9] 5.45 µM

CC(=O)C(=O)CC(C)C
inactive: Potency [1] | Potency [10] | Potency [5] | Potency [6] | Potency [7]

O=C(O)c1cc(Cl)cc(Cl)c1O
inactive: Potency [1] | Potency [10] | Potency [5] | Potency [8] | Potency [9] | Potency [6] | Potency [7]

CCCCOCCOC(=O)c1cccnc1
inactive: Potency [1] | Potency [10] | Potency [3] | Potency [4] | Potency [5] | Potency [6]

C=C(C)c1ccccc1
inactive: Potency [1] | Potency [10] | Potency [3] | Potency [4] | Potency [5] | Potency [6] | Potency [7]

CCCCCCCCCCCCCCCCCC(=O)OCC(CC)CCCC (stereo not given)
inactive: Potency [1] | Potency [10] | Potency [3] | Potency [4] | Potency [5] | Potency [6]

Cc1c[nH]c2ccccc12
inactive: Potency [1] | Potency [2] | Potency [3] | Potency [4] | Potency [5] | Potency [9] | Potency [6] | Potency [7]

C1CCCCC1
inactive: Potency [1] | Potency [2] | Potency [3] | Potency [4] | Potency [5] | Potency [8] | Potency [9] | Potency [7]

CCC(=O)OCc1ccc(OC)cc1
inactive: Potency [1] | Potency [2] | Potency [3] | Potency [5] | Potency [6] | Potency [7]

COc1cc(S(=O)(=O)Nc2ccccc2)c(OC)cc1N
inactive: Potency [1] | Potency [10] | Potency [3] | Potency [5] | Potency [6] | Potency [7]

C/C(C=O)=C\c1ccccc1
inactive: Potency [1] | Potency [2] | Potency [3] | Potency [4] | Potency [5] | Potency [6] | Potency [7]

CCCCCCCCCCCCCOC(=O)CCSCCC(=O)OCCCCCCCCCCCCC
inactive: activity change, negative = inhibition [1] -2.08% [at 23.6 µM] | activity change, negative = cytotoxicity [2] -3.13% [at 19 µM] | activity, negative = inhibition [3] 5.4% [at 19 µM] | activation [4] -0.548% [at 19 µM] | viability change, negative = cytotoxic [5] 0.0068% [at 19 µM] | activation [6] -1.63% [at 19 µM] | activity change, negative = cytotoxicity [7] 4.03% [at 15.8 µM]

CCc1ccc(C)cc1
inactive: Potency [1] | Potency [2] | Potency [3] | Potency [4] | Potency [5]

O=C(O)c1cccc(C[C@@H]2COc3ccc(OCc4nc5cc(F)ccc5s4)cc3[C@@H]2O)c1
inactive: Potency [1] | Potency [10] | Potency [3] | Potency [4] | Potency [5] | Potency [6] | Potency [7]

O=C(CCS)OCC(COC(=O)CCS)(COC(=O)CCS)COC(=O)CCS
inactive: Potency [1] | Potency [2] | Potency [3] | Potency [4] | Potency [5] | Potency [6]

CCOC(=O)Oc1ccc(CCNC(=O)[C@H](CCSC)NC(C)=O)cc1OC(=O)OCC
inactive: Potency [1] | Potency [2] | Potency [3] | Potency [4] | Potency [5] | Potency [6]

COc1ccc(/C=C/C(=O)c2ccc(OC)cc2OC)cc1
active: Potency [4] 21.1 µM
inactive: Potency [10] | Potency [2] | Potency [3] | Potency [5] | Potency [8] | Potency [9] | Potency [6] | Potency [7]
